# Assay results: PubChem BioAssay AID1159580 (chemical genetic matrix, 2015)
# The campaign covered roughly 5,500 compounds. About 2,000 (36%) were called active. Inconclusive results (about 18%) are left out. The list shows a part of the results. Values without a mark were called inactive. Rule as the data show it: active = normalized growth mostly below about 0.91 (no sharp cut-off); inconclusive = no clear call, values can overlap the other calls; inactive = mostly above about 0.92.
# Assay: chemical genetic growth profiling, strain panel (AID 1159580);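 also: tested at 20 µM; growth read once vehicle control cultures reached saturation at 30 °C; 1 = growth at the plate median or of vehicle wells; lower values mean less growth of the strain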
# Conditions: growth OD
# [1] = S. cerevisiae deletion strains, locus YAL013W, strain DEP1, stronger effect = lower value
# [2] = S. cerevisiae deletion strains, locus YBR229C, strain ROT2, stronger effect = lower value
# [3] = S. cerevisiae deletion strains, locus YDL101C, strain DUN1, stronger effect = lower value
# [4] = S. cerevisiae deletion strains, locus YDL134C, strain PPH21, stronger effect = lower value
# [5] = S. cerevisiae deletion strains, locus YDR150W, strain NUM1, stronger effect = lower value
# [6] = S. cerevisiae deletion strains, locus YEL061C, strain CIN8, stronger effect = lower value
# [7] = S. cerevisiae deletion strains, locus YGR078C, strain PAC10, stronger effect = lower value
# [8] = S. cerevisiae deletion strains, locus YHR030C, strain SLT2, stronger effect = lower value
# [9] = S. cerevisiae deletion strains, locus YJR043C, strain POL32, stronger effect = lower value
# [10] = S. cerevisiae deletion strains, locus YJR075W, strain HOC1, stronger effect = lower value
# [11] = S. cerevisiae deletion strains, locus YKL190W, strain CNB1, stronger effect = lower value
# [12] = S. cerevisiae deletion strains, locus YLR039C, strain RIC1, stronger effect = lower value
# [13] = S. cerevisiae deletion strains, locus YLR262C, strain YPT6, stronger effect = lower value
# [14] = S. cerevisiae deletion strains, locus YMR263W, strain SAP30, stronger effect = lower value
# [15] = S. cerevisiae deletion strains, locus YMR307W, strain GAS1, stronger effect = lower value
# [16] = S. cerevisiae deletion strains, locus YNL153C, strain GIM3, stronger effect = lower value
# [17] = S. cerevisiae deletion strains, locus YNL322C, strain KRE1, stronger effect = lower value
# [18] = S. cerevisiae deletion strains, locus YPL055C, strain LGE1, stronger effect = lower value
# [19] = S. cerevisiae deletion strains, locus YPL241C, strain CIN2, stronger effect = lower value
smiles,measurement,setting,value
CNC(=O)Oc1cccc2c1OC(C)(C)C2,normalized growth,[1],1.01
same,normalized growth,"S. cerevisiae deletion strains, locus YBR021W, strain FUR4, stronger effect = lower value",0.994
same,normalized growth,[2],1
same,normalized growth,"S. cerevisiae deletion strains, locus YCL029C, strain bik1, stronger effect = lower value",1
same,normalized growth,"S. cerevisiae deletion strains, locus YDL035C, strain GPR1, stronger effect = lower value",1.01
same,normalized growth,"S. cerevisiae deletion strains, locus YDL074C, strain BRE1, stronger effect = lower value",1.03
same,normalized growth,[3],1.02
same,normalized growth,[4],0.997
same,normalized growth,"S. cerevisiae deletion strains, locus YDL185W, strain tfp1, stronger effect = lower value",0.978
same,normalized growth,"S. cerevisiae deletion strains, locus YDL192W, strain arf1, stronger effect = lower value",1
same,normalized growth,"S. cerevisiae deletion strains, locus YDR101C, strain arx1, stronger effect = lower value",0.992
same,normalized growth,[5],1.01
same,normalized growth,"S. cerevisiae deletion strains, locus YDR162C, strain NBP2, stronger effect = lower value",1.01
same,normalized growth,"S. cerevisiae deletion strains, locus YDR318W, strain mcm21, stronger effect = lower value",0.995
same,normalized growth,"S. cerevisiae deletion strains, locus YDR388W, stronger effect = lower value",0.996
same,normalized growth,"S. cerevisiae deletion strains, locus YDR502C, strain sam2, stronger effect = lower value",1
same,normalized growth,[6],1
same,normalized growth,"S. cerevisiae deletion strains, locus YER110C, stronger effect = lower value",0.993
same,normalized growth,"S. cerevisiae deletion strains, locus YER155C, strain BEM2, stronger effect = lower value",1.02
same,normalized growth,"S. cerevisiae deletion strains, locus YER167W, strain BCK2, stronger effect = lower value",1.02
same,normalized growth,"S. cerevisiae deletion strains, locus YGL078C, strain dbp3, stronger effect = lower value",0.979
same,normalized growth,"S. cerevisiae deletion strains, locus YGL086W, strain mad1, stronger effect = lower value",0.995
same,normalized growth,"S. cerevisiae deletion strains, locus YGL248W, strain PDE1, stronger effect = lower value",1.01
same,normalized growth,[7],1.01
same,normalized growth,"S. cerevisiae deletion strains, locus YGR135W, strain pre9, stronger effect = lower value",1
same,normalized growth,"S. cerevisiae deletion strains, locus YGR229C, strain SMI1, stronger effect = lower value",1.02
same,normalized growth,"S. cerevisiae deletion strains, locus YGR252W, strain gcn5, stronger effect = lower value",0.99
same,normalized growth,[8],1.01
same,normalized growth,"S. cerevisiae deletion strains, locus YHR079C, strain IRE1 (second series), stronger effect = lower value",0.996
same,normalized growth,"S. cerevisiae deletion strains, locus YHR094C, strain hxt1, stronger effect = lower value",0.994
same,normalized growth,"S. cerevisiae deletion strains, locus YHR129C, strain ARP1, stronger effect = lower value",1.01
same,normalized growth,"S. cerevisiae deletion strains, locus YHR200W, strain rpn10, stronger effect = lower value",1
same,normalized growth,"S. cerevisiae deletion strains, locus YIL066C, strain RNR3, stronger effect = lower value",1.01
same,normalized growth,"S. cerevisiae deletion strains, locus YIL073C, strain SPO22, stronger effect = lower value",1.04
same,normalized growth,"S. cerevisiae deletion strains, locus YIL125W, strain kgd1, stronger effect = lower value",0.987
same,normalized growth,"S. cerevisiae deletion strains, locus YIR030C, strain dcg1, stronger effect = lower value",0.996
same,normalized growth,"S. cerevisiae deletion strains, locus YJL095W, strain BCK1, stronger effect = lower value",1
same,normalized growth,"S. cerevisiae deletion strains, locus YJL134W, strain LCB3, stronger effect = lower value",1
same,normalized growth,"S. cerevisiae deletion strains, locus YJL168C, strain set2, stronger effect = lower value",0.997
same,normalized growth,"S. cerevisiae deletion strains, locus YJL187C, strain SWE1 (second series), stronger effect = lower value",1.01
same,normalized growth,[9],1.01
same,normalized growth,[10],1.01
same,normalized growth,"S. cerevisiae deletion strains, locus YKL009W, strain mrt4, stronger effect = lower value",1.01
same,normalized growth,"S. cerevisiae deletion strains, locus YKL068W, stronger effect = lower value",0.987
same,normalized growth,"S. cerevisiae deletion strains, locus YKL085W, strain MDH1 (second series), stronger effect = lower value",0.978
same,normalized growth,"S. cerevisiae deletion strains, locus YKL085W, strain MDH1, stronger effect = lower value",0.978
same,normalized growth,[11],1.02
same,normalized growth,"S. cerevisiae deletion strains, locus YKR001C, strain vps1, stronger effect = lower value",0.999
same,normalized growth,[12],1.04
same,normalized growth,"S. cerevisiae deletion strains, locus YLR058C, strain SHM2, stronger effect = lower value",1.01
same,normalized growth,"S. cerevisiae deletion strains, locus YLR102C, strain apc9, stronger effect = lower value",1
same,normalized growth,[13],1.06
same,normalized growth,"S. cerevisiae deletion strains, locus YLR268W, strain sec22, stronger effect = lower value",1.01
same,normalized growth,"S. cerevisiae deletion strains, locus YLR330W, strain CHS5, stronger effect = lower value",1
same,normalized growth,"S. cerevisiae deletion strains, locus YLR342W, strain FKS1 (second series), stronger effect = lower value",1.02
same,normalized growth,"S. cerevisiae deletion strains, locus YLR371W, strain rom2, stronger effect = lower value",0.993
same,normalized growth,"S. cerevisiae deletion strains, locus YLR418C, strain cdc73, stronger effect = lower value",0.973
same,normalized growth,"S. cerevisiae deletion strains, locus YML016C, strain PPZ1, stronger effect = lower value",1
same,normalized growth,"S. cerevisiae deletion strains, locus YML032C, strain rad52, stronger effect = lower value",1
same,normalized growth,"S. cerevisiae deletion strains, locus YML124C, strain tub3, stronger effect = lower value",0.999
same,normalized growth,"S. cerevisiae deletion strains, locus YMR078C, strain ctf18, stronger effect = lower value",0.988
same,normalized growth,"S. cerevisiae deletion strains, locus YMR223W, strain ubp8, stronger effect = lower value",0.992
same,normalized growth,[14],0.992
same,normalized growth,[15],1.02
same,normalized growth,"S. cerevisiae deletion strains, locus YNL067W, strain RPL9B, stronger effect = lower value",1.02
same,normalized growth,"S. cerevisiae deletion strains, locus YNL128W, strain TEP1, stronger effect = lower value",1.02
same,normalized growth,[16],1.01
same,normalized growth,"S. cerevisiae deletion strains, locus YNL233W, strain BNI4, stronger effect = lower value",1.02
same,normalized growth,"S. cerevisiae deletion strains, locus YNL250W, strain rad50, stronger effect = lower value",0.967
same,normalized growth,"S. cerevisiae deletion strains, locus YNL271C, strain bni1, stronger effect = lower value",0.977
same,normalized growth,"S. cerevisiae deletion strains, locus YNL298W, strain CLA4, stronger effect = lower value",0.986
same,normalized growth,"S. cerevisiae deletion strains, locus YNL307C, strain MCK1, stronger effect = lower value",0.995
same,normalized growth,[17],1.01
same,normalized growth,"S. cerevisiae deletion strains, locus YNR052C, strain pop2, stronger effect = lower value",1
same,normalized growth,"S. cerevisiae deletion strains, locus YOL006C, strain TOP1, stronger effect = lower value",1.01
same,normalized growth,"S. cerevisiae deletion strains, locus YOL012C, strain htz1",0.992
same,normalized growth,"S. cerevisiae deletion strains, locus YOL147C, strain pex11, stronger effect = lower value",0.996
same,normalized growth,"S. cerevisiae deletion strains, locus YOR061W, strain CKA2, stronger effect = lower value",1
same,normalized growth,"S. cerevisiae deletion strains, locus YOR069W, strain VPS5, stronger effect = lower value",1.01
same,normalized growth,"S. cerevisiae deletion strains, locus YOR136W, strain idh2, stronger effect = lower value",0.993
same,normalized growth,"S. cerevisiae deletion strains, locus YOR144C, strain elg1, stronger effect = lower value",1
same,normalized growth,"S. cerevisiae deletion strains, locus YOR184W, strain ser1, stronger effect = lower value",1.01
same,normalized growth,"S. cerevisiae deletion strains, locus YOR316C, strain cot1, stronger effect = lower value",0.996
same,normalized growth,[18],1.03
same,normalized growth,[19],1
same,normalized growth,"S. cerevisiae deletion strains, locus YPR119W, strain clb2, stronger effect = lower value",0.993
same,normalized growth,"S. cerevisiae deletion strains, locus YPR141C, strain kar3, stronger effect = lower value",0.973
same,normalized growth,"S. cerevisiae deletion strains, locus YPR163C, strain tif3, stronger effect = lower value",0.987
same,normalized growth,"S. cerevisiae deletion strains, locus YPR167C, strain met16, stronger effect = lower value",0.999
same,normalized growth,"S. cerevisiae deletion strains, strain wtn01, stronger effect = lower value",0.994
same,normalized growth,"S. cerevisiae strains, strain wild type, stronger effect = lower value",1.01
N#Cc1cc(I)c(C#N)c(I)c1,normalized growth,[1],0.765 (active)
same,normalized growth,[2],0.771 (active)
same,normalized growth,[3],0.72 (active)
same,normalized growth,[4],0.978
same,normalized growth,[5],0.782 (active)
same,normalized growth,[6],0.981
same,normalized growth,[7],0.693 (active)
same,normalized growth,[8],0.988
same,normalized growth,"S. cerevisiae deletion strains, locus YHR087W, strain rtc3, stronger effect = lower value",0.737 (active)
same,normalized growth,[9],0.777 (active)
same,normalized growth,[10],0.693 (active)
same,normalized growth,[11],0.973
same,normalized growth,[12],0.905
same,normalized growth,"S. cerevisiae deletion strains, locus YLR058C, strain SHM2 (second series), stronger effect = lower value",0.733 (active)
same,normalized growth,"S. cerevisiae deletion strains, locus YLR085C, strain ARP6, stronger effect = lower value",0.949
same,normalized growth,[13],0.94
same,normalized growth,"S. cerevisiae deletion strains, locus YML094W, strain GIM5, stronger effect = lower value",0.98
same,normalized growth,"S. cerevisiae deletion strains, locus YMR219W, strain ESC1, stronger effect = lower value",0.786 (active)
same,normalized growth,[14],0.775 (active)
same,normalized growth,[15],0.961
same,normalized growth,[16],0.746 (active)
same,normalized growth,"S. cerevisiae deletion strains, locus YNL298W, strain CLA4 (second series), stronger effect = lower value",0.937
same,normalized growth,[17],0.75 (active)
same,normalized growth,"S. cerevisiae deletion strains, locus YNR030W, strain Alg12, stronger effect = lower value",0.949
same,normalized growth,[18],0.643 (active)
same,normalized growth,[19],0.979
same,normalized growth,"S. cerevisiae deletion strains, locus YPR135W, strain CTF4, stronger effect = lower value",1.01
